Test results reported in PubChem BioAssay AID651640 (Broad Institute, 2012).
The campaign covered roughly 350,000 compounds. About 6,000 (1.7%) were called active. Another 5% or so got no clear call; they are omitted. What follows is part of a selection rich in actives, with near analogues and random picks from the rest. Values without a mark were called inactive. Cut-off read from the data, not from the text of the source: active = CPE inhibition above about 20% (passing the limit was not always enough); inconclusive = no clear call, values can overlap the other calls; tested in BHK-21 cells.

test: protection of cells from dengue 2 killing – plate reader, single concentration, primary screen (AID 651640); settings: DENV2-infected cells, cytopathic effect rescue, at 9.99 µM, active compounds read high;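 note: 0% = median of neutral control wells and 100% = median of positive control wells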

Compared with O=C(Nc1ccccc1)N[C@@H]1CC[C@H](CCn2cc(C3(O)CCCC3)nn2)O[C@@H]1CO, O=C(N[C@H]1CC[C@H](CCn2cc(-c3ccccc3F)nn2)O[C@@H]1CO)c1ccc2c(c1)OCO2 is higher in CPE inhibition: -11.6% for the first, 6.43% for the second.

First: C[C@H](CO)N1C[C@H](C)[C@H](CN(C)C)Oc2ccc(NC(=O)Cc3ccccc3)cc2CC1=O
Second: COc1ccc(NC(=O)Nc2ccc3c(c2)C(=O)N([C@H](C)CO)C[C@@H](C)[C@H](CN(C)Cc2ccccc2)O3)cc1
The CPE inhibition of the first is higher: 9.5% for the first, -6.1% for the second.

Going from CC(C)c1cn(CC[C@@H]2CC[C@@H](NC(=O)C3CCC3)[C@@H](CO)O2)nn1 to CC(=O)N[C@H]1CC[C@H](CCNC(=O)C2CC2)O[C@H]1CO, the CPE inhibition falls from -3.48% to -5.24%.

First: Cc1noc(C)c1NC(=O)Nc1cccc2c1O[C@H](CN(C)S(C)(=O)=O)[C@H](C)CN([C@H](C)CO)C2=O
Second: Cc1ccc(S(=O)(=O)N(C)C[C@@H]2Oc3c(NC(=O)Nc4ccccc4)cccc3C(=O)N([C@H](C)CO)C[C@H]2C)cc1
The CPE inhibition of the first is higher: 6.73% for the first, 5.91% for the second.

Compared with C[C@@H]1CN([C@@H](C)CO)C(=O)c2cc(-c3cncnc3)cnc2O[C@@H]1CN(C)Cc1ccncc1, COc1ccc(-c2cnc3c(c2)C(=O)N([C@H](C)CO)C[C@@H](C)[C@H](CN(C)C(=O)Cc2ccncc2)O3)cc1 is lower in CPE inhibition: 15% for the first, -3.69% for the second.

First: CO[C@@H]1CN(C)C(=O)c2cc(NC(=O)Nc3cc(F)ccc3F)ccc2OC[C@H](C)N(C)C[C@@H]1C
Second: CO[C@@H]1CN(C)C(=O)c2ccc(NS(=O)(=O)c3cn(C)cn3)cc2OC[C@H](C)N(CCC(F)(F)F)C[C@@H]1C
The CPE inhibition of the first is higher: -0.0135% for the first, -5.08% for the second.

First: CN1c2ccc(-c3ccc(C#N)cc3)cc2[C@@H]2[C@@H](CCN2C(=O)C2CCCCC2)[C@H]1CO
Second: CN1c2ccc(-c3cccc(C#N)c3)cc2[C@@H]2[C@@H](CCN2C(=O)NC2CCCCC2)[C@@H]1CO
The CPE inhibition of the first is lower: -20.7% for the first, -19.7% for the second.

Going from Cc1ccc(CN2CC(N3CCC(Cc4ccccc4)CC3)CS2(=O)=O)cc1 (configuration not stated) to Clc1cccc2c1C1CC2CCN1Cc1ccccc1 (configuration not stated), the CPE inhibition rises from -8.76% to -7.07%.

Going from O=S1(=O)CCOC[C@H](CC2CCCCC2)N1Cc1ccc(F)cc1 to CN1[C@@H]2CN(C(=O)C3CCCCC3)c3ccccc3[C@@H]2[C@@H]1CO, the CPE inhibition falls from 3.12% to -5.31%.

Compared with FC(F)(F)c1ccc(-c2cccc3c2C2CC3CCN2Cc2ccccc2)cc1 (configuration not stated), O=C(c1cccc(F)c1)N1C[C@H]2[C@@H](c3ccccc31)[C@@H](CO)N2C(=O)Cc1ccccc1 is lower in CPE inhibition: -4.78% for the first, -5.94% for the second.

Compared with COc1cccc(S(=O)(=O)N(C)C[C@@H]2Oc3ncc(-c4cccc(C(=O)N(C)C)c4)cc3C(=O)N([C@H](C)CO)C[C@@H]2C)c1, COc1ccc(S(=O)(=O)N(C)C[C@@H]2Oc3c(NS(=O)(=O)c4ccccc4)cccc3C(=O)N([C@@H](C)CO)C[C@@H]2C)cc1 is lower in CPE inhibition: 9.65% for the first, -6.28% for the second.

First: Cc1ccc(S(=O)(=O)N(C)C[C@H]2Oc3c(NS(=O)(=O)c4cccs4)cccc3C(=O)N([C@@H](C)CO)C[C@@H]2C)cc1
Second: C[C@@H]1CN([C@@H](C)CO)C(=O)c2cccc(NS(=O)(=O)c3ccc(F)cc3)c2O[C@H]1CN(C)S(=O)(=O)c1cccs1
The CPE inhibition of the first is higher: -0.283% for the first, -1.22% for the second.

Compared with C[C@H]1CN([C@@H](C)CO)C(=O)c2cccc(NS(=O)(=O)c3ccc(Cl)cc3)c2O[C@H]1CN(C)S(=O)(=O)c1ccc(Cl)cc1, COc1ccc(S(=O)(=O)Nc2cccc3c2O[C@@H](CN(C)S(=O)(=O)c2ccc(F)cc2)[C@H](C)CN([C@H](C)CO)C3=O)cc1 is lower in CPE inhibition: -6.39% for the first, -7.57% for the second.

First: C[C@H](CO)N1C[C@H](C)[C@H](CN(C)S(=O)(=O)c2ccccc2)Oc2c(NC(=O)Nc3ccccc3)cccc2C1=O
Second: C[C@@H]1CN([C@@H](C)CO)C(=O)c2cccc(NC(=O)Nc3ccc(F)cc3)c2O[C@H]1CN(C)C(=O)Nc1ccc(F)cc1
The CPE inhibition of the first is lower: -3.55% for the first, 14.7% for the second.

First: C[C@@H]1CN([C@@H](C)CO)C(=O)c2cccc(NS(=O)(=O)c3cccs3)c2O[C@H]1CN(C)Cc1ccncc1
Second: C[C@@H]1CN([C@H](C)CO)C(=O)c2cccc(NC(=O)c3cnccn3)c2O[C@@H]1CN(C)Cc1ccncc1
The CPE inhibition of the first is lower: -4.19% for the first, 5.84% for the second.

First: Cc1ccc(S(=O)(=O)NCC[C@@H]2CC[C@H](NC(=O)CC3CC3)[C@H](CO)O2)cc1
Second: O=C(C[C@@H]1CC[C@@H](NS(=O)(=O)c2ccccc2)[C@H](CO)O1)NCc1ccc(Cl)c(Cl)c1
The CPE inhibition of the first is lower: -2.24% for the first, 3.78% for the second.

Going from CCCC#Cc1ccc2c(c1)O[C@H](CN(C)C(=O)c1ccncc1)[C@H](C)CN([C@H](C)CO)S2(=O)=O to CCC(=O)N(C)C[C@H]1Oc2ncc(C#Cc3cccnc3)cc2C(=O)N([C@H](C)CO)C[C@H]1C, the CPE inhibition rises from -4.65% to 4.92%.

Going from C[C@@H]1CN([C@@H](C)CO)C(=O)c2cc(NC(=O)CCN3CCOCC3)ccc2O[C@H]1CN(C)C(=O)NC1CCCCC1 to COc1ccc(NC(=O)Nc2ccc3c(c2)C(=O)N([C@H](C)CO)C[C@@H](C)[C@@H](CN(C)C(=O)NC(C)C)OCCCC[C@H](C)O3)cc1, the CPE inhibition rises from -3.33% to 4.29%.

Compared with CC(C)NC(=O)N1C[C@@H]2[C@H](c3ccccc31)[C@H](CO)N2C(=O)C1CCCC1, COc1ccccc1NC(=O)N1C[C@@H]2[C@H](c3ccccc31)[C@H](CO)N2CC1CCOCC1 is higher in CPE inhibition: -6.09% for the first, 16.7% for the second.

Compared with CC(=O)N1C[C@@H]2[C@H](c3ccccc31)[C@H](CO)N2Cc1ccc(Cl)cc1, COc1ccc(CN2[C@@H](CO)[C@@H]3c4ccccc4N(C(=O)Nc4ccccc4)C[C@@H]32)cc1 is lower in CPE inhibition: 16.8% for the first, -9.93% for the second.

Compared with COc1ccc(C(=O)N2C[C@@H]3[C@H](c4ccccc42)[C@H](CO)N3Cc2ccc3c(c2)OCO3)cc1, O=C(c1ccc2c(c1)OCO2)N1CC(=O)N2[C@H](C1)[C@@H](c1ccc(C#Cc3ccccc3)cc1)[C@@H]2CO is higher in CPE inhibition: -6.95% for the first, 11.6% for the second.

Compared with CCCNC(=O)N1[C@H](C#N)[C@@H](c2ccccc2C2=CCCCC2)[C@@H]1CO, COCC(=O)N1[C@H](C(=O)N2CCN(C)CC2)[C@@H](CO)[C@@H]2Cn3c(ccc(C4=CCCC4)c3=O)[C@@H]21 is lower in CPE inhibition: -2.61% for the first, -7.88% for the second.

Going from COc1cccc(S(=O)(=O)N2CC3(CCN(C)CC3)c3c(n(C)c4cc(OC)ccc34)[C@H]2CO)c1 to C[C@@H]1CCCCO[C@@H](CN(C)S(=O)(=O)c2cccs2)[C@@H](C)CN([C@@H](C)CO)C(=O)c2cc(NS(=O)(=O)c3ccc(F)cc3)ccc2O1, the CPE inhibition falls from 3.74% to -8.5%.

First: CC(=O)C1=C(C)N(Cc2ccccc2)C(=S)NC1c1cccc(Br)c1 (configuration not stated)
Second: Cc1c(C(=O)NCCCc2ccccc2)cccc1[N+](=O)[O-]
The CPE inhibition of the first is lower: -5.19% for the first, 4.47% for the second.

Going from CC(C)NC(=O)N(C)C[C@@H]1Oc2c(NC(=O)c3cnccn3)cccc2C(=O)N([C@@H](C)CO)C[C@@H]1C to C[C@H]1CN([C@@H](C)CO)C(=O)c2cccc(NC(=O)c3cnccn3)c2O[C@@H]1CN(C)Cc1ccc(Oc2ccccc2)cc1, the CPE inhibition rises from -11.9% to 2.15%.

Compared with CO[C@@H]1CN(C)C(=O)c2ccc(NS(C)(=O)=O)cc2OC[C@@H](C)N(C(=O)CC2CC2)C[C@@H]1C, Cc1nn(Cc2ccccc2)c(C)c1C(=O)NCCN1C(=O)S/C(=C\c2ccc(F)cc2)C1=O is lower in CPE inhibition: -2.7% for the first, -3.31% for the second.

Compared with Cc1c(C)n2c(SCC(=O)N3CCCC3)nnc2[nH]c1=O, CCc1ccc(C(=O)CSc2nnc(C)c(=O)[nH]2)cc1 is lower in CPE inhibition: 13.9% for the first, -2.63% for the second.

For Cc1ccc(CN2CCCOCCS2(=O)=O)cc1, the CPE inhibition was 40.2% (active).
In the case of CCCCN(C(C)=O)c1ccc2c(c1)C1CC2CCN1Cc1ccccc1 (configuration not stated), the CPE inhibition is reported as 42.3% (active).
With C[C@@H]1CN([C@@H](C)CO)C(=O)c2cccc(NS(=O)(=O)c3cccs3)c2O[C@@H]1CN(C)CC1CC1 the CPE inhibition was 30.5% (active).
For C[C@H]1CN([C@@H](C)CO)C(=O)c2cccc(NC(=O)Nc3ccccc3)c2O[C@H]1CN(C)S(=O)(=O)c1ccc(Cl)cc1, the CPE inhibition was 29.2% (active).
For C[C@H](CO)N1C[C@H](C)[C@H](CN(C)S(=O)(=O)c2cccs2)Oc2c(NS(=O)(=O)c3ccc(Cl)cc3)cccc2C1=O, the CPE inhibition was 24.5% (active).
With COc1ccc(S(=O)(=O)Nc2cccc3c2O[C@H](CN(C)S(=O)(=O)c2ccc(OC)cc2)[C@@H](C)CN([C@H](C)CO)C3=O)cc1 the CPE inhibition was 21.2% (active).
For COc1ccc(CN2[C@H](CO)[C@@H]3c4ccccc4N(C(=O)C4CC4)C[C@@H]32)cc1, the CPE inhibition was 26.1% (active).
For CC(C)NC(=O)N1C[C@@H]2[C@H](c3ccccc31)[C@@H](CO)N2Cc1ccc(Cl)cc1, the CPE inhibition was 47.3% (active).
With COc1ccccc1NC(=O)N1C[C@H]2[C@@H](c3ccccc31)[C@H](CO)N2Cc1ccc2c(c1)OCO2 the CPE inhibition was 55.6% (active).
With C[C@H]1CN([C@@H](C)CO)C(=O)c2cccc(NC(=O)c3cnccn3)c2O[C@H]1CN(C)C(=O)Nc1ccccc1 the CPE inhibition was 28.3% (active).
With C[C@H](CO)N1C[C@H](C)[C@H](CN(C)C(=O)Nc2ccc(F)cc2)Oc2c(NC(=O)c3cnccn3)cccc2C1=O the CPE inhibition was 29.3% (active).
With Cc1c(C(=O)NCCN2C(=O)S/C(=C\c3cccs3)C2=O)cccc1[N+](=O)[O-] the CPE inhibition was 27% (active).
In the case of Cc1nnc(SCC(=O)N2CCOCC2)[nH]c1=O, the CPE inhibition is reported as 58.6% (active).
